Source: PubChem
Most compounds without a hit are left out; they make up all but 2.7% or so of the library.
PP5 primary – PP5 (human) phosphatase inhibition; actives 0.18% (n = 320,000); P53041; purified PP5c, OMFP substrate fluorescence; inhibition, % at 6.7 µM;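 active = inhibition above the campaign's mean inhibition across all tested compounds plus 3 SD, cut at about 9.5% in these data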;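 also: 0% = DMSO only and 100% = 100 µM cantharidin control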
PP1 counter – counter-screen for PP5 inhibitors: inhibitors of human PP1-alpha; P62136; purified PP1alpha, OMFP fluorescence; inhibition, % at 6.7 µM; actives 0.9% (n = 320,000);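 active = inhibition above the mean inhibition of all tested compounds plus 3 SD, computed separately for each screening campaign, cut at about 15% in these data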
DNA FID counter – displaces DNA intercalator in HCV helicase counter-screen; inhibition, % at 7.9 µM; AID 1845; DNA fluorescent intercalator displacement, fluorescence; actives 0.17% (n = 290,000); in the data active = inhibition above about 37%;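 also: 0% = vehicle and 100% = reference compound; higher means more ethidium bromide displaced from hairpin DNA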
TMEM16A inh – mouse TMEM16A channel inhibition, primary screen | HEK293 TMEM16A/YFP iodide influx fluorescence, ionomycin | AID 588511 | normalized B-score (activity score, 25-100; higher = stronger inhibition) at 10 µM | actives 1.2% (n = 310,000);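 active = ratio plate-corrected score three or more library SD toward inhibition, starting fluorescence score within five deviations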;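 also: score derived from kinetic fluorescence span divided by baseline fluorescence per well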
PREPL inhibitor – human PREPL enzyme inhibition; recombinant PREPL, fluorescence polarization activity-based probe; inhibition, % at 5.96 µM; actives 0.68% (n = 320,000); AID 2751; in the data active = inhibition above about 43%;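 also: 0% = enzyme with DMSO and 100% = wells lacking enzyme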
ANO1 activ – mouse TMEM16A channel activation, primary screen; Q8BHY3; HEK293 TMEM16A/YFP-H148Q/I152L, iodide quench fluorescence; active compounds read low; B-score at 10 µM; actives 0.3% (n = 340,000);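 active = fluorescence-ratio B-score plate-corrected deviation score at least 3 library SD below zero, with starting fluorescence score within 5 deviations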;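 also: channel opened by trigger with iodide after compound preincubation; score built on the fluorescence ratio of max minus min over baseline; more negative score means more quench and so TMEM16A activation or potentiation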
TMEM16A reconf – reconfirmed blocker of mouse TMEM16A calcium-activated chloride channel; HEK293 TMEM16A/YFP-H148Q, iodide quench fluorescence; ionomycin added to raise cell calcium; inhibition, % at 10 µM; actives 39% (n = 2,300); AID 652189; shares compounds with TMEM16A inh;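 active = mean duplicate percent inhibition, scaled so buffer wells are 0 and the reference blocker 100, over three buffer SD above buffer mean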
TMEM16A Ca cntr – calcium mobilization counter-screen hit for TMEM16A inhibitor series. calcium response (% of ionomycin), % at 10 µM. shares compounds with TMEM16A inh. actives 2% (n = 2,300). AID 652231. TMEM16A/YFP HEK293, Fluo4 calcium mobilization;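 active = duplicate-averaged calcium signal over 20% of the ionomycin maximum, relative to buffer baseline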;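 also: each well's signal is peak minus trough fluorescence divided by its pre-addition baseline; 0% = buffer wells and 100% = ionomycin wells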
Parental YFP cnt – parental YFP-HEK293 iodide quench counter-screen activity | ionomycin | YFP ratio F(max-min)/F0 at 10 µM | shares compounds with TMEM16A inh | AID 652233 | 2,300 tested, under 10 active;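 active = yellow fluorescent protein signal ratio exceeding the buffer control mean by over 5 SD of those controls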;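 also: ratio is mean of duplicate wells from kinetic YFP trace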
ClC-1 rat inh – blocks the rat ClC-1 voltage-dependent chloride channel. shares compounds with TMEM16A inh. CHO ClC-1-YFP, iodide influx fluorescence quench; iodide control reads 0, buffer control 100. ratio percent, % at 10 µM. 2,300 tested, under 10 active. AID 652236;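 active = duplicate-mean ratio percent above the mean of iodide-only control wells, which defines zero, plus 5 of their SD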;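 also: higher percent means stronger block of ClC-1 iodide influx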
Target sequence (P35524 whole entry, looked up): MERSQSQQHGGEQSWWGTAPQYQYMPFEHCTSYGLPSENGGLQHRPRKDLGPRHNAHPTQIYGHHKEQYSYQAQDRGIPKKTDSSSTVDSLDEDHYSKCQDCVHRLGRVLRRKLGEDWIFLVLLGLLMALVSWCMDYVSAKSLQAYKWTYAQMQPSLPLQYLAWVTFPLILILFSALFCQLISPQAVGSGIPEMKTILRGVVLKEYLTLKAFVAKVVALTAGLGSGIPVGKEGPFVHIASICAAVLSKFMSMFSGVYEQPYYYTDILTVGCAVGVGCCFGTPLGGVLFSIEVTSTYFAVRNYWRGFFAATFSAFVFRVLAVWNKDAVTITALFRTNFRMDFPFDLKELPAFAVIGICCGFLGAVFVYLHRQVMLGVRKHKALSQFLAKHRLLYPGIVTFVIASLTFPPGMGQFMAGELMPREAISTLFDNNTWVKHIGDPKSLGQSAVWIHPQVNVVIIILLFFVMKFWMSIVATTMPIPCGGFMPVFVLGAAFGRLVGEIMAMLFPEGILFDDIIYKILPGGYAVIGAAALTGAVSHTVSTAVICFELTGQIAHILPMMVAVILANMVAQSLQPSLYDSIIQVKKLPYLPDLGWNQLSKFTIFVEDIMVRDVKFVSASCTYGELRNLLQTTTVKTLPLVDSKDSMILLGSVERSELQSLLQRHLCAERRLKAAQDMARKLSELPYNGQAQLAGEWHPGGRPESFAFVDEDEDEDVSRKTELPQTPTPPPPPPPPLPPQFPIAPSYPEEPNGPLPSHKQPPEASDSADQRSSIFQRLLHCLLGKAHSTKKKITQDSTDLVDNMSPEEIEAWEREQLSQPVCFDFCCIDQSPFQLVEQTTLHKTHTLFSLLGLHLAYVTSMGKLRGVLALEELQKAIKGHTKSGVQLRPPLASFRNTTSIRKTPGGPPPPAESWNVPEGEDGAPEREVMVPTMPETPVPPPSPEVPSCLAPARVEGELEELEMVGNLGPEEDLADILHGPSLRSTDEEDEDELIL
Active calls of the source: *; i = inactive; x = not tested or not shown.

SMILES	PP5 primary	PP1 counter	DNA FID counter	TMEM16A inh	PREPL inhibitor	ANO1 activ	TMEM16A reconf	TMEM16A Ca cntr	Parental YFP cnt	ClC-1 rat inh
COc1cc(C[C@@H]2C(=O)OC[C@H]2Cc2ccc(OC)c(OC)c2)ccc1O	-2.2	-1.5	x	x	1.9	i	x	x	x	x
Cn1c(CO)nc2c3ccccc3ccc21	1.6	4.2	x	i	14.1	i	x	x	x	x
COc1ccc(NC(=O)c2cc(C)nc3ccccc23)cc1S(=O)(=O)N1CCOCC1	x	x	x	x	13.7	i	x	x	x	x
COc1ccc(CC2(CO)CCN(Cc3cnc(-c4ccccc4C)nc3)CC2)cc1	1.2	-3.0	-0.2	25*	18.7	i	i	i	-1.05	-9.0
CC(=O)/C(C#N)=C1\NC(=O)C(Cc2cc(Cl)ccc2Cl)S1 (stereo not drawn)	0.5	-0.4	-24.4	100*	-9.5	i	45.5%*	i	-1.14	-11.5
COc1ccc(C(=O)NC(=S)Nc2cccc(S(=O)(=O)N3CCOCC3)c2)cc1	1.6	-6.3	-17.5	25*	-1.3	i	i	i	-0.965	-7.5
C=CCc1cc(Cl)ccc1OCCOCCN(C)C	-1.7	-0.9	32.2	i	-12.9	i	x	x	x	x
CC1Sc2ccc(S(=O)(=O)N(C)Cc3ccccc3)cc2NC1=O (stereo not drawn)	4.1	4.8	-25.4	25*	-6.7	i	i	i	-0.819	-10.0
O=C(Nc1cccc(C(F)(F)F)c1)c1cc[n+]([O-])cc1	-1.6	-2.8	-1.9	100*	16.8	i	i	i	-1.2	-9.0
CCc1c(C)nc2ncnn2c1NCCc1ccc(OC)cc1	-0.4	0.2	-10.8	25*	17.3	i	i	i	-0.822	-19.5
Cc1ccnc(Nc2nc(-c3ccc(Cl)cc3)cs2)c1	-2.5	5.8	-1.9	i	2.5	i	x	x	x	x
CC1CCC(NS(=O)(=O)c2ccc(N3CCCC3=O)cc2)CC1 (stereo not drawn)	-0.6	6.0	-34.0	i	-10.9	i	x	x	x	x
O=C(C1CCC(CNS(=O)(=O)c2ccccc2)CC1)N1CCOCC1 (stereo not drawn)	1.5	-1.0	-11.3	25*	6.5	i	i	i	-1.03	-8.0
Clc1ccc(CSc2nccn2Cc2ccccc2)cc1	5.5	8.0	-8.9	100*	-24.8	i	44.0%*	i	-0.84	-5.0
COC(=O)c1cn(CCOc2ccccc2OC)c2ccccc12	5.9	2.6	-22.7	25*	-15.4	i	i	i	-0.917	-17.5
Cc1ccc(C(CCN(Cc2ccccc2)C(=O)c2ccco2)c2ccco2)cc1 (stereo not drawn)	3.6	-0.9	-53.0	i	-2.9	i	x	x	x	x
Cc1ccc(NC(NC(=O)c2cccs2)C(Cl)(Cl)Cl)cc1 (stereo not drawn)	2.2	4.1	2.8	i	-3.4	i	x	x	x	x
COCCC(=O)N1CCC(Oc2ccc(C(=O)NCc3cccc(C)n3)cc2)CC1	0.6	-3.6	-36.1	i	7.0	i	x	x	x	x
COc1cc(C(=O)Oc2cccc(Nc3ncnc4ccccc34)c2)cc(OC)c1OC	4.9	3.9	-9.4	100*	5.2	i	21.5%*	i	-1.13	-22.0
COC(=O)CN(C)C(=O)c1ccccc1OC1CCN(S(C)(=O)=O)CC1	4.5	2.1	-8.5	i	8.6	i	x	x	x	x
Nc1ccc(CCS(N)(=O)=O)cc1	1.3	-4.8	0.1	25*	-0.4	i	i	i	-0.891	-2.0
O=C(c1ccccc1)c1cccc[n+]1[O-]	-0.5	-1.0	-0.4	i	7.8	i	x	x	x	x
c1csc(-c2noc(COc3ccc4c(c3)CCCC4)n2)c1	0.0	-3.1	1.5	i	6.9	i	i	i	-1.16	-13.0
CCOC(=O)c1sc(NC(=O)CSc2n[nH]c(-c3ccc(Cl)cc3Cl)n2)c(C#N)c1C	2.7	-1.6	0.9	25*	23.3	i	50.5%*	i	-0.931	-13.5
CC(C)CSc1nc(N2CCOCC2)c2c(c1C#N)CC(C)(C)SC2	2.0	0.6	-19.2	i	15.4	i	22.0%*	i	-0.893	0.5
SMILES	PP5 primary	PP1 counter	DNA FID counter	TMEM16A inh	PREPL inhibitor	ANO1 activ	TMEM16A reconf	TMEM16A Ca cntr	Parental YFP cnt	ClC-1 rat inh
Cc1ccc([C@@H]2CC=C(C(=O)O)[C@H](c3ccccc3F)N2S(=O)(=O)c2ccccc2C)cc1	x	x	x	x	0.7	x	x	x	x	x
COc1ccc(N2Nc3n[nH]c(N)c3N2)cc1	2.1	-6.3	2.1	i	2.2	i	i	i	-1.07	-4.5
Cc1cc(C(=O)CSc2nc3ccccc3o2)c(C)n1CC1CCCO1 (stereo not drawn)	0.3	-3.6	-9.2	100*	4.3	i	i	i	-1.11	-24.0
COc1ccc(-c2oc3ccc(-c4cc(OC)c(OC)c(OC)c4)cc3c2C#Cc2ccccn2)cc1	x	x	x	x	6.6	i	x	x	x	x
CCN1CCCC1CNC(=O)C(=O)NC(C)c1ccccc1 (stereo not drawn)	-1.3	-6.0	1.2	i	-8.1	i	x	x	x	x
CCN(c1ccccc1)S(=O)(=O)c1ccc(Oc2ccccc2)c(N)c1	x	x	x	x	x	i	x	x	x	x
Cn1c(=O)oc2cc(S(=O)(=O)N3CCN(C(=O)c4ccco4)CC3)ccc21	7.5	5.1	-1.6	100*	8.2	i	i	i	-1.01	-5.5
O=[N+]([O-])c1ccc(CSc2nc3ccccc3o2)cc1	1.6	0.4	0.8	i	12.8	i	x	x	x	x
O=C(OCc1nc2ccccc2s1)C1CCN(C2=NS(=O)(=O)c3ccccc32)CC1	1.7	3.0	-22.9	25*	39.3	i	16.5%*	i	-0.888	-4.0
CN(Cc1ccccc1)C(=O)COC(=O)c1ccc(Cl)cc1N	1.4	3.6	-18.6	i	-5.2	i	x	x	x	x
Cn1[nH]cc(C=NC(N)=O)c1=O	x	x	x	x	x	i	x	x	x	x
COCCN1CCN(c2cc(-c3ccccc3)nc3cc(-c4cccc(F)c4)nn23)CC1	4.2	5.2	2.8	100*	5.3	i	i	i	-1.12	-9.0
